Test results: the supplement of paper PMC10849652
Targets with a hit are over-represented here; the source holds about 8,800 in all. About 0.5% of all pairs of compound and target were hits.

Tests used:
Assay in all cases: log2 fold change, soluble protein after heating vs DMSO (PISA); higher = thermal stabilisation; K562 lysate, 10 uM; active = over 0.2 and 3.5 SD of the protein, either way, in both replicates (recomputed)
[1] = compound: CN1CC[C@H](c2c(O)cc(O)c3c(=O)cc(-c4ccccc4Cl)oc23)[C@H](O)C1 [alvocidib]
How it was run: (§1)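 The values are log-two fold changes in thermal stability compared with solvent controls and come from duplicates. They were obtained by TMTpro 16plex LC-MS/MS, with channel sums equalised, on the supernatant after 21,000xg for 90 min. That supernatant came from crude K562 extract at 1 mg/mL protein treated with 10 μM compound for 30 min, heated for 3 min across 48°C-58°C, pooled and brought to 0.5% NP-40 at 4°C.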

[2] = compound: CN1CCc2c(c3ccccc3n2Cc2ccc(C(=O)NO)cc2)C1 [Tubastatin A]
How it was run: as §1

[3] = compound: CNC(=O)C1=CC=CC=C1NC2=NC(=NC=C2Cl)NC3=C(C=C(C=C3)N4CCOCC4)OC
How it was run: as §1

[4] = compound: CNC(=O)c1ccc(Nc2ncc(C(F)(F)F)c(NCc3nccnc3N(C)S(C)(=O)=O)n2)cc1 [defactinib]
How it was run: as §1

[5] = compound: CNc1nc(-c2ccc3c(N)n[nH]c3c2)cc(N2C[C@@H](C(=O)NC3CCCCC3)CC[C@H]2C)n1
How it was run: as §1

[6] = compound: COC(=O)N[C@@H](C)CNc1nccc(-c2cn(C(C)C)nc2-c2cc(Cl)cc(NS(C)(=O)=O)c2F)n1 [encorafenib]
How it was run: as §1

[7] = compound: COC(=O)[C@H](CCSC)NC(=O)C1=C(C=C(C=C1)NC[C@H](CS)N)C2=CC=CC=C2
How it was run: as §1

[8] = compound: COc1cc(Nc2ncc3c(n2)-c2ccc(Cl)cc2C(c2c(F)cccc2OC)=NC3)ccc1C(=O)O [alisertib]
How it was run: as §1

[9] = compound: COc1cc2nc(-c3cc(F)ccc3O)nc(N[C@@H]3CNC[C@H]3C(C)(C)O)c2cc1OC
How it was run: as §1

[10] = compound: COc1cc2ncnc(Nc3ccc(F)c(Cl)c3)c2cc1OCCCN1CCOCC1 [gefitinib]
How it was run: as §1

[11] = compound: CS(=O)(=O)CCNCc1ccc(-c2ccc3ncnc(Nc4ccc(OCc5cccc(F)c5)c(Cl)c4)c3c2)o1 [lapatinib]
How it was run: as §1

[12] = compound: CS(=O)(=O)N1CCN(Cc2cc3nc(-c4cccc5[nH]ncc45)nc(N4CCOCC4)c3s2)CC1 [pictilisib]
How it was run: as §1

[13] = compound: C[C@@H](Oc1cc(-c2cnn(C3CCNCC3)c2)cnc1N)c1c(Cl)ccc(F)c1Cl [crizotinib]
How it was run: as §1

[14] = compound: C[C@H](C1=CC=C(C=C1)C(=O)NC2=C3C=CNC3=NC=C2)N
How it was run: as §1

[15] = compound: C[C@H](Nc1ncnc2nc[nH]c12)c1cc2cccc(Cl)c2c(=O)n1-c1ccccc1 [duvelisib]
How it was run: as §1

[16] = compound: Cc1cc(Nc2cc(CN3CCOCC3)c3nc(C)c(Cc4ccc(Cl)cc4F)n3n2)n[nH]1 [gandotinib]
How it was run: as §1

[17] = compound: Cc1cc(Nc2cc(N3CCN(C)CC3)nc(Sc3ccc(NC(=O)C4CC4)cc3)n2)n[nH]1 [tozasertib]
How it was run: as §1

[18] = compound: Cc1ccc(-n2nc(C(C)(C)C)cc2NC(=O)Nc2ccc(OCCN3CCOCC3)c3ccccc23)cc1 [doramapimod]
How it was run: as §1

[19] = compound: Cc1ccc(NC(=O)c2ccc(CN3CC[C@H](N(C)C)C3)c(C(F)(F)F)c2)cc1Nc1nccc(-c2cncnc2)n1 [bafetinib]
How it was run: as §1

[20] = compound: Cc1cccc(CC(=O)N2CCc3c2ccc(-c2cn(C)c4ncnc(N)c24)c3F)n1
How it was run: as §1

Measured: log2 fold change

GCLM (UniProt P48507)
Chain of UniProt P48507 (P48507 whole entry, looked up): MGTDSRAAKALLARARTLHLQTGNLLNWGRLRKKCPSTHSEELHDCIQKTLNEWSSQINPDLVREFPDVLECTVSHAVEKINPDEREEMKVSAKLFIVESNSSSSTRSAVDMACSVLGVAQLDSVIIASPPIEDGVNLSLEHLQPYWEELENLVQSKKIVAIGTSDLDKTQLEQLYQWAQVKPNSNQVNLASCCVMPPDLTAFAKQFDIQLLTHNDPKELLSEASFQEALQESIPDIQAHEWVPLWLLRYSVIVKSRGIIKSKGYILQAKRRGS
inactive: [1] 0.028 | [2] -0.049 | [3] 0.003 | [4] 0.003 | [5] -0.038 | [6] -0.003 | [7] -0.004 | [8] 0.05 | [9] 0.002 | [10] -0.023 | [11] -0.006 | [12] -0.013 | [13] 0.018 | [14] -0.009 | [15] 0.016 | [16] -0.004 | [17] -0.017 | [18] 0.001 | [19] 0.003 | [20] -0.03

FBLL1 (UniProt A6NHQ2)
inactive: [1] -0.009 | [2] -0.049 | [3] -0.036 | [4] 0.047 | [5] 0.081 | [6] 0.042 | [7] 0.056 | [8] 0.012 | [9] 0.005 | [10] 0.035 | [11] 0.014 | [12] -0.076 | [13] -0.041 | [15] 0.059 | [16] 0.028 | [17] 0.047 | [18] -0.013 | [19] -0.075 | [20] 0.053
active: [14] -0.277

DSN1 (UniProt Q9H410)
Chain of UniProt Q9H410 (Q9H410 whole entry, looked up): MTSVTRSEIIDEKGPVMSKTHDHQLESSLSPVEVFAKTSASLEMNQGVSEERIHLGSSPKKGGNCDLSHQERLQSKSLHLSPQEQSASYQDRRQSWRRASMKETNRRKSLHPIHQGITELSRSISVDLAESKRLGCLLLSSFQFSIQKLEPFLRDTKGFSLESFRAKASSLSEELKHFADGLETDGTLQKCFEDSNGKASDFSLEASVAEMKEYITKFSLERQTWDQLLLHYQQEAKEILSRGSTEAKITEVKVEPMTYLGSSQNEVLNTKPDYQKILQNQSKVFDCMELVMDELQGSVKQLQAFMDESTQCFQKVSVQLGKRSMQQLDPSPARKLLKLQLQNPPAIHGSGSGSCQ
inactive: [1] -0.046 | [2] -0.087 | [3] 0.076 | [4] 0.059 | [5] 0.04 | [6] 0.006 | [7] 0.107 | [8] -0.005 | [9] 0.004 | [10] 0 | [11] 0.009 | [12] -0.027 | [13] -0.016 | [14] -0.051 | [15] 0.004 | [16] 0.008 | [17] 0.015 | [18] -0.037 | [19] -0.026 | [20] 0.021

G6PD isoform 2 (UniProt P11413)
inactive: [1] 0.029 | [2] -0.068 | [3] 0.013 | [4] 0.031 | [5] 0.009 | [6] -0.025 | [7] 0.145 | [8] 0.021 | [9] -0.017 | [10] -0.023 | [11] 0.018 | [12] -0.022 | [13] -0.03 | [14] 0.094 | [15] -0.023 | [16] -0.063 | [17] -0.003 | [18] -0.015 | [19] 0.037 | [20] -0.035

FPGT (UniProt O14772)
Chain of UniProt O14772 (O14772 whole entry, looked up): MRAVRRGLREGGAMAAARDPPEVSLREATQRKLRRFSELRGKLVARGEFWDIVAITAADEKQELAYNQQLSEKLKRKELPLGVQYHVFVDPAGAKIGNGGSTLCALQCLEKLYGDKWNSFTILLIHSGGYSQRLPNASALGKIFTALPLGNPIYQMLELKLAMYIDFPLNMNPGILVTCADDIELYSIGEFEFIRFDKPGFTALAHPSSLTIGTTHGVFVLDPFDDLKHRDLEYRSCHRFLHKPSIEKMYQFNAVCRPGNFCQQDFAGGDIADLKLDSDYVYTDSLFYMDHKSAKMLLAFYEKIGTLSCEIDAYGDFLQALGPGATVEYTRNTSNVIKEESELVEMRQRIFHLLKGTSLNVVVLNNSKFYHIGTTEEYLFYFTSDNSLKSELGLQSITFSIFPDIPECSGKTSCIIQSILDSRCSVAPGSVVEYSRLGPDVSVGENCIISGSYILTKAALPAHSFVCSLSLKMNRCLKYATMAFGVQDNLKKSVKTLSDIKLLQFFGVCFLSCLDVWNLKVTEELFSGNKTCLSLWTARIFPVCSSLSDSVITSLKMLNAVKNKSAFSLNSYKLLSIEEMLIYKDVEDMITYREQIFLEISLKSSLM
inactive: [1] 0.031 | [2] -0.111 | [3] -0.011 | [4] 0.008 | [5] -0.02 | [6] 0.011 | [7] 0.058 | [8] 0.002 | [9] 0.002 | [10] 0.013 | [11] 0.005 | [12] 0.019 | [13] -0.077 | [15] 0.006 | [16] -0.085 | [17] 0.012 | [18] 0.054 | [19] -0.043 | [20] -0.012
active: [14] 0.319

FYCO1 isoform 4 (UniProt Q9BQS8)
Chain of UniProt Q9BQS8 (Q9BQS8 whole entry, looked up): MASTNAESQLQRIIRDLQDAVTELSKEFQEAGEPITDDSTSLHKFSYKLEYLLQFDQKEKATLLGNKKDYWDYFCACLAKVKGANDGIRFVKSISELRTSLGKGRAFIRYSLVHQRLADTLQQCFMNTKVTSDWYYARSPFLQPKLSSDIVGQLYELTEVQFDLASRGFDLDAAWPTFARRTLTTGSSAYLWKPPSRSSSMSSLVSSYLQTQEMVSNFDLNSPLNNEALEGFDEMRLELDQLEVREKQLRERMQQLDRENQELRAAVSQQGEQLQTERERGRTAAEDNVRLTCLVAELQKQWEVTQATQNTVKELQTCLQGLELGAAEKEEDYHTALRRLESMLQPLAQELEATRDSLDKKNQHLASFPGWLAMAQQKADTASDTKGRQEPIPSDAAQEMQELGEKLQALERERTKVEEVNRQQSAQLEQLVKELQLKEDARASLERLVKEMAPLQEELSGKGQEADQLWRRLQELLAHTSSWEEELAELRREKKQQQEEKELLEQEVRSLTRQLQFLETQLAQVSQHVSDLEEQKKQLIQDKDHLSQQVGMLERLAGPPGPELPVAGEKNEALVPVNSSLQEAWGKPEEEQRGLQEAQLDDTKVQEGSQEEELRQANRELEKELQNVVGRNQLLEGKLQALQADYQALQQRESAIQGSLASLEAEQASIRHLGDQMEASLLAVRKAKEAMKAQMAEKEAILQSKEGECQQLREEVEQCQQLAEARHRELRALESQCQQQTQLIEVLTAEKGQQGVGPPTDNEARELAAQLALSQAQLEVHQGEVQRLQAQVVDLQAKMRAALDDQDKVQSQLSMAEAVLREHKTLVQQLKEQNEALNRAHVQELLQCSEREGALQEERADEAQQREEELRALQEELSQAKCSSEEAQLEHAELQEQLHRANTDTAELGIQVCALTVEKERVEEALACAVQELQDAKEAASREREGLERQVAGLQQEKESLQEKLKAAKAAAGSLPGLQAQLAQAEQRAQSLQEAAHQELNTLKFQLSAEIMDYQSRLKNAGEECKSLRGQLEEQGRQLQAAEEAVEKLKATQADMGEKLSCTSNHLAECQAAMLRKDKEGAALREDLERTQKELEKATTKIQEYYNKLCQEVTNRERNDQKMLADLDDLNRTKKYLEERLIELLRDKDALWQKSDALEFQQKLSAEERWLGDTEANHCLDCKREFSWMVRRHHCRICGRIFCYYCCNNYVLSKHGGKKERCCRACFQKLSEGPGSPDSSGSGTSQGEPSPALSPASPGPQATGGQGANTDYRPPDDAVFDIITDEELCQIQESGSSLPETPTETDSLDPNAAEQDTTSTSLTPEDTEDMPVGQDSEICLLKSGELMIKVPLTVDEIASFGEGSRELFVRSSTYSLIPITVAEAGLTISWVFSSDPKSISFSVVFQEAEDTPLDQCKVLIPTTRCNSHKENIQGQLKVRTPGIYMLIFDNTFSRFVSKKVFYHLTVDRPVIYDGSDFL
inactive: [1] -0.052 | [2] 0 | [3] -0.001 | [4] -0.002 | [5] -0.006 | [6] 0.033 | [7] 0.024 | [8] 0.018 | [9] 0.018 | [10] 0.016 | [11] -0.005 | [12] -0.018 | [13] -0.018 | [14] -0.114 | [15] 0.036 | [16] 0.229 | [17] 0.021 | [18] -0.009 | [19] -0.019 | [20] 0.176

GBF1 (UniProt Q92538)
Chain of UniProt Q92538 (Q92538 whole entry, looked up): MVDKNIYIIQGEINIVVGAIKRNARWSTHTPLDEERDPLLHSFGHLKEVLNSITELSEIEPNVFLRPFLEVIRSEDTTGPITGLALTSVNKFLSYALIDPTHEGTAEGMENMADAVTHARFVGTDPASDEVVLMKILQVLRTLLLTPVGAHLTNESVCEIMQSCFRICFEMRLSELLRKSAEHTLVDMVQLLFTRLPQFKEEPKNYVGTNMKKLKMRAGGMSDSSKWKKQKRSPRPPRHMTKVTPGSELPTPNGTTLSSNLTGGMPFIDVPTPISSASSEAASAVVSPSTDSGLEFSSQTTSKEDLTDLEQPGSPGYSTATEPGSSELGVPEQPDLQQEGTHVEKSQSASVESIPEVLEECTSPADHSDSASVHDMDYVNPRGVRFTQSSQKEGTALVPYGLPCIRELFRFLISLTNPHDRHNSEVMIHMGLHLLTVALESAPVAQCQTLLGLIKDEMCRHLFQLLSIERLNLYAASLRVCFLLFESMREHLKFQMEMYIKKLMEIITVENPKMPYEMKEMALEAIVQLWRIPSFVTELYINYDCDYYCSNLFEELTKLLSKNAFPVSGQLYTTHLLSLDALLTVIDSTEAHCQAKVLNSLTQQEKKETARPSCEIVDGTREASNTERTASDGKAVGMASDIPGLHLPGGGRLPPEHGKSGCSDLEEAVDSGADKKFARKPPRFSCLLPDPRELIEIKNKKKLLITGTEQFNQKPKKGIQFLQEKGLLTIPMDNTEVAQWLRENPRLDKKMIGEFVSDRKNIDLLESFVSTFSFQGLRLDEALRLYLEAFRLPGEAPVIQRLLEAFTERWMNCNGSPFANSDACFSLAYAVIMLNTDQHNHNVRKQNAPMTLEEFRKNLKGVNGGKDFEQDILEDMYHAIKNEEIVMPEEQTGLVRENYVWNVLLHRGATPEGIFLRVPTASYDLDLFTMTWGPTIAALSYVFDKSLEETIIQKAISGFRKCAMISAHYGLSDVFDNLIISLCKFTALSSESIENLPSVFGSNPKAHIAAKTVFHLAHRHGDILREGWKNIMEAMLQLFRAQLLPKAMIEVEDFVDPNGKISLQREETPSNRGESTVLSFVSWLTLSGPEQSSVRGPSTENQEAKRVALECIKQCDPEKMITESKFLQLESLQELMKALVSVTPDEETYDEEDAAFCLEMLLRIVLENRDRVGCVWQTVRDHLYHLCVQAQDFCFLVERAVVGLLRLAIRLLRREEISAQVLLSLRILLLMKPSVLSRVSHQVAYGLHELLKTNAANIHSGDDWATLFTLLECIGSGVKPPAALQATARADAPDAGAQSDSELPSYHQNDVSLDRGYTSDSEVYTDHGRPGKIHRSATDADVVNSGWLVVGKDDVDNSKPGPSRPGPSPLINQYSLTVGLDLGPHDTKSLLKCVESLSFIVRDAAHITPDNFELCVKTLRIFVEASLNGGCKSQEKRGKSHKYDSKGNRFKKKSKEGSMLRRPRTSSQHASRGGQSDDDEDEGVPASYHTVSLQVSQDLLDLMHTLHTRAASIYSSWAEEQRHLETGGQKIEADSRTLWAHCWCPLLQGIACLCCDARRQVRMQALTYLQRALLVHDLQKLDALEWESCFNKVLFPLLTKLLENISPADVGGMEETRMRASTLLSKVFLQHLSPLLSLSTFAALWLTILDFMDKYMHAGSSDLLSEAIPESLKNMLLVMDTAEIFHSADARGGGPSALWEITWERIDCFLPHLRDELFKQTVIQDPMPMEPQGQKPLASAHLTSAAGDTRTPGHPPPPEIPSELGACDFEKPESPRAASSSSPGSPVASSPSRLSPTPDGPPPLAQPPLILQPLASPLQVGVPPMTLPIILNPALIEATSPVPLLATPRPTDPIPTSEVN
inactive: [1] 0 | [2] -0.041 | [3] 0.032 | [4] 0.007 | [5] 0.004 | [6] 0.036 | [7] -0.031 | [8] 0.002 | [9] -0.008 | [10] -0.03 | [11] -0.015 | [12] -0.023 | [13] -0.064 | [14] -0.026 | [15] -0.002 | [16] -0.108 | [17] 0.014 | [18] -0.006 | [19] -0.043 | [20] 0.049

ETHE1 (UniProt O95571)
Chain of UniProt O95571 (O95571 whole entry, looked up): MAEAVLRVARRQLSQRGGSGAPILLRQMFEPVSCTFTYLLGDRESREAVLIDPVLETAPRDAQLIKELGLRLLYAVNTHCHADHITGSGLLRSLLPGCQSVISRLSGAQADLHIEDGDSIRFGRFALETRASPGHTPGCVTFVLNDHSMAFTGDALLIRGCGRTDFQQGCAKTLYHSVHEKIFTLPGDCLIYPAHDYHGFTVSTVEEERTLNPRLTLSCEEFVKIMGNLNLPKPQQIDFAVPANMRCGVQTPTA
inactive: [1] -0.076 | [2] 0.035 | [3] -0.014 | [4] -0.008 | [5] -0.021 | [6] 0.008 | [7] 0.037 | [8] 0.094 | [9] 0.022 | [10] -0.14 | [11] 0.049 | [12] -0.049 | [13] -0.022 | [14] -0.034 | [15] -0.011 | [16] 0.016 | [17] -0.06 | [18] 0.005 | [19] 0.038 | [20] 0.018
